Each structure is given as a SMILES string. Records with an inconclusive call do not appear. Where a call stands in place of a potency, no number is given. The source made the active and inactive calls. Calls follow the shape of the dose curve; as a rule, active = well fitted inhibition curve with a large enough effect; inconclusive = small, poorly fitted or top-dose-only effect; inactive = flat fitted curve, though single readings scatter.

In PubChem BioAssay (NCATS) one finds Potency data, which are given here for 26 compounds.

In this assay the test system is CRL-7250. Nature of the assay: qHTS assay to identify novel small-molecules to repurpose for Merkel cell carcinoma treatment (AID 1296009). Also: nearly all actives have a fitted effect of over 60% in size. Particulars: MCC and control cell lines, CellTiter-Glo viability, 72 h; series mostly up to 92 µM. The method in brief:
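CellTiter-Glo luminescence after 72 hr compound exposure at 37 degree celsius gave cell viability. Libraries NPC and MIPE were run as 8- and 11-point dose responses; RLUs normalized to DMSO (negative) and no-cell (cytotoxicity) controls.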
`O=C(NCc1ccc(OC(F)(F)F)cc1)C1c2ccccc2C(=O)N1C1CCOCC1` (stereo unspecified): the Potency result is “inactive”. As for `O=c1ccn(C2OC(CO)C(O)C2O)c(=O)[nH]1` (stereo unspecified), the Potency result is “inactive”.

With `CC(=O)OC(C)(C)/C=C/C(=O)[C@](C)(O)C1[C@H](O)C[C@@]2(C)[C@@H]3CC=C4[C@@H](C[C@H](O[C@@H]5O[C@H](CO)[C@@H](O)[C@H](O)[C@H]5O)C(=O)C4(C)C)[C@]3(C)C(=O)C[C@]12C` (stereo partly specified), the Potency result was “inactive”.

Take `COc1cccc(-c2ccc([C@@H](Oc3cc(-c4ccc(C[C@H](N)C(=O)O)cc4)nc(N)n3)C(F)(F)F)cc2)c1`: the Potency entry is “inactive”.

As for `C[C@H]1[C@H](C)CC[C@]2(C(=O)O)CC[C@]3(C(=O)O)C(=CCC4[C@@]5(C)CC[C@H](O[C@@H]6O[C@@H](C)[C@H](O)[C@@H](O)[C@H]6O)C(C)(C)C5CC[C@]43C)[C@H]12` (stereo partly specified), the Potency result was “inactive”.

On to `C=C1CCC2C(C)(COC3OC(COC(=O)CC(=O)O)C(O)C(O)C3O)CCCC2(C)C1CCC1=CCOC1=O` (stereo unspecified), for which the Potency entry is “inactive”.

For the compound `CC1=CC(=O)CC(C)(C)C1CCC(C)O[C@@H]1O[C@H](CO)[C@@H](O)[C@H](O)[C@H]1O` (stereo partly specified), the Potency entry is “inactive”. As to `O=C(/C=C/c1ccccc1)O[C@@H]1[C@@H](CO)O[C@@](CO)(O[C@H]2O[C@H](CO)[C@@H](O)[C@H](O)[C@H]2O)[C@H]1O`, the Potency entry was “inactive”.

As to `COC(=O)[C@@H]1C2CC3c4[nH]c5ccccc5c4CCN3CC2CC[C@@H]1O` (stereo partly specified), the Potency entry is “inactive”. The entry for `COc1cc(C2Oc3c(OC)cc(CCCO)cc3C2CO)ccc1O[C@H]1O[C@H](C)[C@@H](O)[C@H](O)[C@@H]1O` (stereo partly specified) is “inactive”. The entry for `CCCN1CCC=C(c2cc(-c3ccc(C)cc3)no2)C1` is “inactive”; for `O=C(NCc1ccc(F)cc1)C(=O)c1c[nH]c2ccccc12` it is “inactive”; for `O=C(O[C@H]1[C@@H]2C=CO[C@@H](O[C@@H]3O[C@H](CO)[C@@H](O)[C@H](O)[C@H]3O)[C@@H]2[C@@]2(CO)O[C@@H]12)c1ccc(O)c(O)c1` it is “inactive”.

On to `C[C@@H]1C(=O)O[C@H]2[C@H]1CC[C@@]1(C)C(=O)C=C[C@](C)(O)[C@H]21`, for which the Potency entry is “inactive”. The value for `NC1(c2ccc(NC(=O)c3ccnc(-c4cc(C(=O)O)ccn4)c3)cc2)CC1` was “inactive”. The entry for `COC(=O)C1=COC(O[C@@H]2O[C@H](CO)[C@@H](O)[C@H](O)[C@H]2O)[C@H]2[C@@H]1[C@H](OC(=O)CCc1ccc(O)cc1)C[C@]2(C)O` (stereo partly specified) is “inactive”; for `Nc1nc2c(cnn2CCCc2ccc(O)cc2)c2nc(-c3ccco3)nn12` it is “inactive”. The value for `CC(C)CC(=O)NCCn1cc(C(=O)O)c(=O)cc1C(O)c1ccccc1` (stereo unspecified) was “inactive”; that for `C/C=C/CCC1Cc2cc(O)c(CCCC)c(O)c2C(=O)O1` (stereo unspecified) was “inactive”; that for `CC1CCC2(C(=O)O)CCC3(C)C(=CCC4C5(C)CCC(OC(=O)/C=C/c6ccccc6)C(C)(C)C5CCC43C)C2C1C` (stereo unspecified) was “inactive”. With `Cc1oc(S(=O)(=O)N2CCCCC2)cc1NC(=O)Nc1ccccc1`, the Potency entry is “inactive”. The value for `CC(C)=C[C@@H]1[C@H](CO[C@@H]2O[C@H](CO)[C@@H](O)[C@H](O)[C@H]2O)C1(C)C` was “inactive”. The entry for `C/C(=C\CCC(C)CCO)C(=O)O[C@@H]1[C@@H](O)[C@H](OC2OC=C(C(=O)O)C3CCC(C)(O)C23)O[C@H](CO)[C@H]1O` (stereo partly specified) is “inactive”.

With `N#CCc1ccc(O)cc1O[C@@H]1O[C@H](CO)[C@@H](O)[C@H](O)[C@H]1O`, the Potency entry is “inactive”. The entry for `CO[C@@H]1CC[C@H](OC[C@]2(COC(=O)c3ccc(C)[nH]3)[C@H](OC(C)=O)CC[C@@]3(C)[C@@H]4CC=C(C)[C@@H](C5=C(O)C(=O)OC5O)[C@]4(C)CC[C@@H]32)O[C@H]1C` (stereo partly specified) is “inactive”; for `C=C(C(=O)O)[C@@H]1CC[C@H](C)[C@@H]2CC(=O)C(C)=C2C1` it is “inactive”.
